Assay results: PubChem BioAssay (NCI)
The panel holds about 79,000 compounds, 15% with a hit somewhere; the sample as a whole holds those more often. No stated cut-off is given here; in the data, active means growth inhibition above about 70%; inactive means the rest.

What was measured:
[1] = NCI Yeast Anticancer Drug Screen. Data for the rad50 strain (AID 155);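 further: 0% = growth of vehicle-only cultures of the same strain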; settings: S. cerevisiae rad50 strain growth inhibition; at 50.0 µM; hits give high values
Summary of the method: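 Vehicle-treated cultures provide the reference for the growth inhibition reported for compound-exposed, repair-deficient yeast.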

[2] = NCI Yeast Anticancer Drug Screen. Data for the mec2-1 strain (AID 157); settings: S. cerevisiae mec2-1 strain, at 50.0 µM, hits give high values
Summary of the method: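 Test agents were screened against the mec2-1 yeast strain, with defined DNA repair or cell cycle alteration. Growth was scored as inhibition against vehicle-only controls.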

[3] = NCI Yeast Anticancer Drug Screen. Data for the sgs1 mgt1 strain (AID 161);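 further: 0% = growth of cultures given vehicle only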; settings: S. cerevisiae sgs1 mgt1 strain, at 50.0 µM, hits give high values
Summary of the method: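 Read-out: growth inhibition vs vehicle controls. Cells: mutant yeast strain deficient in DNA damage repair.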

[4] = NCI Yeast Anticancer Drug Screen. Data for the cln2 rad14 strain (AID 165);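 further: 0% = growth equal to vehicle treated cultures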; settings: S. cerevisiae cln2 rad14 strain, at 50.0 µM, hits give high values
Summary of the method: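 Growth of compound-exposed yeast (cln2 rad14 genotype) measured and expressed as inhibition relative to vehicle.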

[5] = NCI Yeast Anticancer Drug Screen. Data for the bub3 strain (AID 167); settings: S. cerevisiae bub3 mutant strain, at 50.0 µM, hits give high values
Summary of the method: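 Mutant yeast screening strain plus compound; vehicle-treated cultures serve as the 0% inhibition reference.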

[6] = NCI Yeast Anticancer Drug Screen. Data for the mlh1 rad18 strain (AID 175); settings: S. cerevisiae mlh1 rad18 strain growth inhibition; at 50.0 µM; hits give high values
Summary of the method: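 In this whole-cell yeast screen, a strain with altered DNA damage repair is challenged with compound, and its growth is measured against matched vehicle-treated controls.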

Measured: growth inhibition

C=C(Cl)/C(=C\Cl)CCC(Cl)C(C)C (stereo not given)
inactive: [1] 19.6% | [2] 15.2% | [3] 3.1% | [4] 29.1% | [5] -15.3% | [6] 4.25%

CCCc1c(C(=O)OCC)[nH]c(C(=O)CCC(=O)c2[nH]c(C(=O)OCC)c(CCC)c2C(=O)OCC)c1C(=O)OCC
inactive: [1] 20.2% | [2] -13.5% | [3] -10.9% | [4] -19.4% | [5] -15.7% | [6] 2.35%

Cc1ncc([N+](=O)[O-])n1CCNCCCn1ccnc1[N+](=O)[O-]
inactive: [1] -9.9% | [2] -7.25% | [3] -17.4% | [4] -9.3% | [5] -9.7% | [6] -44%

C[n+]1c(/C=C/c2ccc3c(c2)OCO3)ccc2ccccc21
inactive: [1] 1.55% | [2] -0.2% | [3] 22% | [4] 6% | [5] 14.1% | [6] 14.2%

COc1ccc2ncc(C)c(CO)c2c1
inactive: [1] 3.25% | [2] -6.05% | [3] -1.65% | [4] -50.9% | [5] 0.75% | [6] -2.65%

O=S1(=O)C(c2ccccc2Cl)=C(O)C(O)=C1c1ccccc1Cl
inactive: [1] -0.6% | [2] -35.4% | [3] 5.05% | [4] 6% | [5] -2.1% | [6] 11.2%

CC(=O)c1ccc([C@H](O)[C@H](CO)NC(=O)C(Cl)Cl)cc1
inactive: [1] -1.1% | [2] 0.45% | [3] 6.95% | [4] -57.4% | [5] -21.6% | [6] -16.2%

Cc1ccc(S(=O)(=O)N/N=C/c2ccccc2)cc1
inactive: [1] 5.7% | [2] -0.5% | [3] 3.2% | [4] -27.6% | [5] 8.7% | [6] 7.35%

CCCC(=O)NS(=O)(=O)c1ccc(C)cc1
inactive: [1] 2.85% | [2] 7.3% | [3] 3.45% | [4] -24.9% | [5] 0.25% | [6] 5.75%

Nc1cccc(S(=O)(=O)Nc2ccccc2)c1
inactive: [1] 19.6% | [2] 25.6% | [3] 1.55% | [4] -6.6% | [5] 0.65% | [6] 10%

O=C(/C=C/c1ccc(F)c(F)c1)OCCc1ccccc1
inactive: [1] 28.1% | [2] 29% | [3] 32.7% | [4] 28.9% | [5] 40.9% | [6] 27.2%

O=C(CN1CCN(c2ccccc2)CC1)n1nnc2ccccc21
inactive: [1] -9.4% | [2] -3.9% | [3] -3.6% | [4] -13.8% | [5] -31.5% | [6] -6%

CC(C)(C)OC(=O)N1CCCC1=O
inactive: [1] 9.65% | [2] 13% | [3] 24.8% | [4] 22.3% | [5] 8.05% | [6] 28.5%

OC1(c2ccccc2)c2ccccc2Oc2cc(Cl)ccc21 (stereo not given)
inactive: [1] 9.4% | [2] -0.85% | [3] 2.8% | [4] 10.3% | [5] 2.15% | [6] 45.8%

O=C1C(c2cnc3c(n2)CCC=C3)=C(O)c2ccccc21
inactive: [1] -1.15% | [2] -7.8% | [3] -6.6% | [4] -84.2% | [5] -16.7% | [6] -0.65%

CCCCCCCC(=O)Oc1cccc(C)c1
inactive: [1] -0.9% | [2] -3.3% | [3] -8.6% | [4] -10.3% | [5] -7.35% | [6] 2.2%

Cn1nnc2c(C(N)=S)ncn2c1=O
inactive: [1] 30.1% | [2] 11% | [3] 10.7% | [4] 19.6% | [5] 17.9% | [6] 22%

CCOC(=O)CC(=O)c1ccc(Cl)cc1
inactive: [1] 15.1% | [2] 12.9% | [3] 11.4% | [4] 6.95% | [5] -12.8% | [6] -7.65%

Cc1ncc(CSC(=N)N)n1Cc1ccccc1
inactive: [1] -33.6% | [2] -11.4% | [3] -6.55% | [4] -17.6% | [5] -11.1% | [6] -23.9%

COc1cc2c(cc1C)C(C)(C)CCC2(C)C
inactive: [1] 7.8% | [2] -0.45% | [3] -3.1% | [4] -45.1% | [5] 20.6% | [6] 4.15%
